Structures are written as SMILES. The panel holds about 83,000 compounds, 20% with a hit somewhere; the sample as a whole holds those more often.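 Values shown are percent growth following 48 h exposure of cells in 96-well plates to a single concentration of compound; below 10 was considered active.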 Values without a mark were called inactive. The source made the active and inactive calls.

For this assay, the system named is SW-620 colon. Briefly: NCI-60 one-dose screen, 48 h (100 = growth as untreated, 0 = no growth, -100 = all killed). The conditions noted are these: 10 µM unless noted. Here is the method:
Growth inhibition of the SW-620 human tumor cell line is measured as a screen for anti-cancer activity. Cells are grown in 96 well plates and exposed to the test compound for 48 hours. Compounds are tested at a single concentration, which is 10^-5 M for most compounds. The reported endpoint is percent growth (GI% or GIPRCNT), where numbers from 0 - 100% represent growth inhibition, and numbers from -100% - 0 represent cell death. For example, a value of 40 represents 60% growth inhibition. A value of 0 means no net growth occurred over the course of the experiment. A value of -40 indicates 40% of cells at the beginning of the experiment died by the end of the experiment. A value of -100 means all cells are dead at the end of the experiment.
NCI-60 Human Tumor Cell Lines Screen was performed using the standard one-dose NCI protocol, which is described in more detail at https://dtp.cancer.gov/discovery_development/nci-60/default.htm.
Compounds with GIPRCNT values below 10 were considered active. Activity score was based on GIPRCNT using the following formula: […]
Score is 0 for GIPRCNT values of 100 or above, 50 for GIPRCNT values of 0, and 100 for GIPRCNT values of -100.
On to `COc1cc(C(=O)Nc2cc(O)c(CC=C(C)C)c(O)c2)cc2c1O[C@]1(C)CC[C@@H](O)C(C)(C)[C@H]1C2`, for which the growth was 7.03% (active). Regarding `Cc1ccc(C)c2c1C(=O)OC2=O`, the growth was 107%.

`CN1CCN(c2ccc3nc(/N=C/c4ccc5sc(-c6ccc([N+](=O)[O-])cc6)nc5c4)sc3c2)CC1`: the growth was 116%. As for `Oc1[nH]c2ccccc2c1/C=c1/cc2c(c(-c3ccc(F)cc3)n1)=Nc1ccccc1-2`, the growth was -10.6% (active). With `CC(C)(O)c1cccc(F)c1`, the growth is 103%. Turning to `COC(=O)/C(=C\c1ccc(OC)cc1)C(=O)N1c2ccccc2Sc2ccccc21`, the growth was 33.6%.

Turning to `c1ccc2c(c1)nc(-n1ccnc1)c1nc3ccccc3n12`, the growth is 65.7%.

For `C=C(C)C1CCC(=C)C2CCC3(C)OC12/C=C(/COC(C)=O)CCC3O` (stereo not given), the growth was 106%. In the case of `Cc1ccc(S(=O)(=O)NN/C(N)=N\S(=O)(=O)c2cc(C)c(Cl)cc2SCc2ccccc2)cc1`, the growth was 96.6%. Turning to `CSc1nc2sc3cc(Cl)ccc3n2c(=N)c1C#N`, the growth is 71.7%. For the compound `Cc1cc(=O)[nH]c(N/N=C/c2cc(Br)ccc2O)n1`, the growth was 40.3%. The result for `N=c1ccn2c(n1)OC1C(O)C(CO)OC12` (stereo not given) reads 41.5%; that for `O[C@H]1CO[C@H]2[C@@H]1OC[C@@H]2Oc1ccc(Nc2nc(Nc3ccc(F)c(Cl)c3)ncc2F)cc1Cl`, 98.2%. `O=[N+]([O-])c1ccc(-c2cc3c(Nc4ccc(Cl)c(C(F)(F)F)c4)ncnc3s2)cc1`: the growth is 16.8%. Regarding `CN1CCN(C(=O)[C@]23CCC(C)(C)C[C@@H]2C2=CC[C@@H]4[C@@]5(C)Cc6c([nH]c7ccccc67)C(C)(C)[C@@H]5CC[C@@]4(C)[C@]2(C)CC3)CC1`, the growth is 96.4%.

As to `N#Cc1c(N)n2c(nc1=Nc1ccc([N+](=O)[O-])cc1)sc1cc(Cl)ccc12`, the growth is 96.4%.

As to `O=C1CSC(c2ccc(O)cc2)N1c1nnc(Cn2cnnc2)o1` (stereo not given), the growth is 67.4%.

As to `O=C(Nc1ccc(N2CCCCC2)c(Cl)c1)c1ccc(Br)o1`, the growth is 74.2%.

Regarding `COc1cc(C(=O)/C=C/c2c(-c3ccc(F)cc3)nc3ncccn23)cc(OC)c1OC`, the growth is 32.2%. Regarding `CS(=O)(=O)c1ccc(-c2[nH]c3ccc(F)cc3c2/C=N/NC(N)=S)cc1`, the growth was 21.3%. On to `CC(C)OCCCNCC(=O)Nc1ccc(S(=O)(=O)c2ccc(NC(=O)CNCCCOC(C)C)cc2)cc1`, for which the growth was 87.6%. Consider `OC(COc1cccc2ccccc12)CN1CCN(c2ccccc2)CC1` (stereo not given), for which the growth is 102%. Regarding `CCCn1nc(-c2ccccc2)c2c(-c3ccccc3)onc2c1=O`, the growth was 43.5%. In the case of `Nc1c(C(=O)c2ccccc2)nnc2ncnn12`, the growth is 106%. For `CC1(C)CC(=O)c2c(ccc(C(=O)C[C@H](N)CO)c2N)O1`, the growth is 7.48% (active).

As to `Cc1c(C(=O)O)nnn1-c1nccs1`, the growth was 94%. As to `CNC(=O)c1cc(Oc2ccc3nc(Nc4cc(Cl)cc(Cl)c4)ccc3c2)ccn1`, the growth is 45.6%.

Turning to `N#Cc1c(Oc2ccc([N+](=O)[O-])cc2)nc2sc3cc(Cl)ccc3n2c1=N`, the growth was 93.1%. Turning to `CN1C[C@@H](c2ccc(Cl)cc2)[C@]2(NC(=S)N(c3ccc(F)c(Cl)c3)C2=O)[C@@]12C(=O)NC1C=CC(Cl)=C[C@H]12` (stereo not given in full), the growth is 62.2%. `O=C(Nc1ccccc1)c1sc(-c2cccc(C(F)(F)F)c2)cc1O`: the growth is 76.1%. The result for `COc1cc2c(O)n(CCCn3ccnc3)c3c4cnc5cccc(c(=O)c3c2cc1OC)c54` reads 20.4%; that for `CC(C)OC(=O)OCOP(=O)(OCOC(=O)OC(C)C)C1CCCN(O)C1=O` (stereo not given), 32.3%. `CCn1nc(C#Cc2c(C)ccc3c(Nc4ccc(Cl)cc4)nccc23)c2c(N)ncnc21`: the growth was 25%.

As for `COc1ccc(/C(C)=C(\c2ccc(Cl)cc2)c2ccc(OCCN(C)C)cc2)cc1F`, the growth was 54.8%. The value for `COC1=CC(c2ccc[nH]2)=N/C1=C\c1[nH]c(C)c(C(=O)OCCn2cc(CCC[C@@H]3Cc4cc(O)ccc4C4CC[C@]5(C)[C@@H](O)CC[C@H]5C43)nn2)c1C` (stereo not given in full) was 56.3%. As to `C=CCOc1cccc(/C=C2\SC(=Nc3ccc(O)cc3)NC2=O)c1`, the growth is 23.4%. The result for `N#Cc1c(-c2ccccc2)nc(SCC2CO2)nc1N1CCOCC1` (stereo not given) reads 84.4%. For the compound `O=c1oc2ccc(Cl)cc2cc1-c1cs/c(=N/N=C\c2ccc(Cl)cc2)n1/N=C/c1ccc(Cl)cc1`, the growth is 104%. Consider `C=C1c2c(C)nn(-c3ccc(NC(C)=O)cc3)c2N(C)C23CC1C1(C)c4c(C)nn(-c5ccc(NC(C)=O)cc5)c4N(C)C(C)(CC12)C3` (stereo not given), for which the growth was 27.9%. For `CCOC(=O)C(=CNc1ccccc1[N+](=O)[O-])C(=O)OCC`, the growth is 99.5%.

For the origin of these results see PubChem BioAssay (NCI).
